SMILES strings stand for the structures. About 6,200 (1.8%) of roughly 340,000 compounds were called active. Roughly 10% stayed inconclusive and do not appear here. Calls come from the whole dose curve; as a rule, active = well fitted activation curve with a large enough effect; inconclusive = small, poorly fitted or top-dose-only effect; inactive = no such curve, though single readings can be large or run the other way. Shown is part of a subset that was picked to be rich in actives. A call without a number means that no potency is given here.

Data on 95 molecules can be found in PubChem BioAssay AID624297 (National Center for Advancing Translational Sciences (NCATS), 2012).
Potency is the fitted concentration of half-maximal effect.

A short description of the assay: A quantitative high throughput screen for small molecules that induce DNA re-replication in SW480 colon adenocarcinoma cells. Note: nearly all actives have a fitted effect of over 55% in size. As to conditions: Hoechst DNA content imaging, 48 h; series mostly up to 46.1 µM. The text has this:
H Molecular Libraries Probe Production Network [MLPCN] NIH Chemical Genomics Center [NCGC] MLPCN Grant: Fast Track K99 CA136555 Assay Provider: Melvin DePamphilis, NICHD, NIH Assay Overview Eukaryotic cells normally restrict genome duplication to once per cell division. When this process is aberrant, DNA re-replication occurs when cells reinitiate DNA replication before the first round of replication is complete. DNA re-replication induces the DNA damage response, arrests cell proliferation, and triggers apoptosis. The cell cycle components cyclin A, Cdt-1, Cdc6 and geminin are critical regulators of this process and their misregulation results in DNA re-replication in normal and cancer cells. To identify compounds that induce re-replication in normal cells, an image-based assay was used to measure DNA content of nuclei, as detected by the fluorescent DNA binding dye, Hoechst. Cell nuclei were imaged by a fluorescence scanning plate imager and compounds that induce DNA re-replication were identified by the increase of nuclei with elevated fluorescence intensity
For screening, 250 cells in 5 uL/well were dispensed into black clear 1536-well plates (Aurora) using a solenoid-based dispenser. Following transfer of 23 nL compound or DMSO vehicle by a pin tool, the plates were incubated 48 hr at 37 C and 5% CO2. After addition of 1 uL/well Hoescht stain, the plates were incubated 40 min at 37 C, 5% CO2 and total intensity of fluorescent objects (nuclei) were enumerated by an Acumen Explorer Ex3 (TTP LabTech) fluorescence scanning plate imager (405 nm excitation, 500-530 nm emission). Keywords: NIH Roadmap, MLPCN, MLI, MLSMR, qHTS, NCGC, DNA replication, cancer
As for `CNC[C@H]1Oc2c(NC(=O)C3CCCCC3)cccc2C(=O)N([C@H](C)CO)C[C@@H]1C`, the re-replication activation is 4.46% [at 9.22 µM] (inactive). Consider `CC(OC(=O)c1cc2ccccc2[nH]1)C(=O)N(C)c1ccccc1` (stereo not given), for which the Potency entry is “inactive”. For the molecule `COc1cc(S(=O)(=O)N2CCN(C(=O)C3CC3)CC2)ccc1NC(C)=O`, the Potency entry is “inactive”.

On to `Cc1cccn2c(=O)c3cc(C(=O)NCC4CCCO4)c(=N)n(Cc4ccc(F)cc4)c3nc12` (stereo not given), for which the Potency was 8.2 µM (active). As for `CCCCOc1ccc(C(=O)NCC(=O)OCC(=O)c2c(N)n(C)c(=O)n(C)c2=O)cc1`, the Potency entry was “inactive”.

As for `CSc1ncccc1C(=O)NCC(c1ccco1)N1CCCCC1` (stereo not given), the Potency entry was “inactive”. For `CN(C)C(=O)CCc1ccc2c3c([nH]c2c1)[C@]1(CCc2ccccc2)[C@@H](C(=O)N2CCCCC2)C[C@H](CC(=O)NCCC2=CCCCC2)C(=O)N1CC3`, the Potency result was “inactive”.

On to `O=C(NNC(=O)c1ccccc1O)c1ccccc1O`, for which the Potency was 1.64 µM (active).

In the case of `O=C(Nc1nnc(Cc2ccccc2)s1)c1cnccn1`, the Potency result is “inactive”. For the molecule `COc1ccc(S(=O)(=O)N2CCC(C(=O)NCc3ccco3)CC2)cc1C`, the Potency result is “inactive”.

For the molecule `COC(=O)c1ccc(N2CCOCC2)c(NC(=O)c2ccc3c(c2)OCCO3)c1`, the Potency result was “inactive”. Still for that read-out and setting: the result for `Cc1ccc(CNC(=O)CCNC(=O)Cn2ccc3ccccc3c2=O)cc1` reads “inactive”; that for `O=c1oc2ccccc2c(=O)c2ccccc12`, “inactive”; that for `CC1CC(C)CN(CC(=O)N2c3ccccc3CCc3ccccc32)C1` (stereo not given), “inactive”.

With `COc1ccc(S(=O)(=O)N(C)C[C@H]2Oc3ccc(NS(=O)(=O)c4cccs4)cc3CC(=O)N([C@H](C)CO)C[C@H]2C)cc1`, the re-replication activation was -2.46% [at 9.22 µM] (inactive). For the molecule `CCOc1ccc(-n2c(SCC(=O)OC)nc3sc4c(c3c2=O)CCN(C)C4)cc1`, the Potency entry was “inactive”. `Cc1ccc2[nH]c(=O)c(CC(=O)O)c(-c3ccccc3)c2c1`: the Potency entry was “inactive”. As to `O=C(NCc1cccs1)c1cc(-c2ccccn2)nc2ccc(Br)cc12`, the Potency result was “inactive”.

Take `CC(C)c1nccn1S(=O)(=O)c1cc([N+](=O)[O-])ccc1Cl`: the Potency entry is “inactive”. For `C[C@H](CO)N1C[C@H](C)[C@@H](CN(C)Cc2ccc(-c3ccccc3)cc2)Oc2ccc(NC(=O)Cn3cnnn3)cc2C1=O`, the Potency result was “inactive”. With `Cc1nnc(N/N=C/c2ccccn2)[nH]c1=O`, the Potency was 1.3 µM (active). Turning to `O=C(Nc1cccc(Br)c1)C1CC(=O)N(C2CCCC2)C1` (stereo not given), the Potency entry was “inactive”. Regarding `O=C(NCCC(=O)N1O[C@@H]2C=C[C@H]1C2)OCC1c2ccccc2-c2ccccc21`, the Potency entry is “inactive”. Turning to `CC[C@]12c3[nH]c4ccc(OC)cc4c3CCN1C(=O)C(CC(=O)NCCN1CCOCC1)C[C@@H]2C(=O)N1CCN(C(=O)C2CC2)CC1` (stereo not given in full), the Potency entry is “inactive”. Turning to `CCCC(CNC(=O)COC(=O)C1=NNC(=O)CC1)c1ccc(Cl)cc1Cl` (stereo not given), the Potency entry was “inactive”. As for `O=C(OCC(=O)N1CCN(c2ccccc2)CC1)c1ccc([N+](=O)[O-])s1`, the Potency entry is “inactive”. The same measure, in the same setting: the value for `COc1ccc(C(=O)c2c3ccc([N+](=O)[O-])cc3[n+]([O-])n2CCCN)cc1` was 18.4 µM (active).

With `COc1ccccc1N1N=C(c2cccs2)CC1c1ccccc1` (stereo not given), the Potency is 2.59 µM (active). Consider `O=C(COC(=O)c1ccc(F)cc1)Nc1ccc2c(c1)OCO2`, for which the Potency entry is “inactive”.

For `O=C1COc2c1ccc(O)c2O`, the Potency result was “inactive”. On the same count and under the same terms, the result for `COc1ccc(-c2nc3cnccn3c2NC2CCCCC2)cc1-c1cccc(Cl)c1` reads 5.17 µM (active); that for `CC1CCCN(C(=O)CN2C(=O)c3ccccc3S2(=O)=O)C1` (stereo not given), “inactive”. Still for that read-out and setting: the value for `COc1ccccc1NC(=O)CN(c1ccccc1OC)S(=O)(=O)c1ccccc1` was “inactive”; that for `O=C(NC1=CC(=O)c2ccccc2C1=O)c1ccccc1` was 5.8 µM (active).

Turning to `COc1ccc(C2NCCCC2c2ccccc2)cc1` (stereo not given), the Potency result was “inactive”.

Take `CC1C(C)N(C(=O)CCl)c2ccccc2N1C(=O)CCl` (stereo not given): the Potency is 5.17 µM (active).

As for `c1ccc(-n2nnnc2-c2cccnc2)cc1`, the Potency result is “inactive”. Consider `CCN(CC)S(=O)(=O)c1cc(C(=O)Nc2cc(S(=O)(=O)N3CCOCC3)ccc2N2CCCC2)ccc1F`, for which the Potency result was “inactive”. In the case of `Cc1ccc(S(=O)(=O)c2c(COC(=O)c3cccc(Cl)c3)c(-c3ccccc3)nn2C)cc1`, the Potency result is “inactive”. For `CCCCN1CC(COCc2ccccc2)OCCS1(=O)=O` (stereo not given), the Potency entry is “inactive”.

Consider `O=C(NCCCN1CCOCC1)c1cn(-c2ccccc2)nc1-c1ccc(F)cc1`, for which the Potency result was “inactive”. Same read-out and setting: the result for `Cc1cccc(CC2(O)C(=O)Nc3ccccc32)n1` (stereo not given) reads “inactive”. On to `COc1ccc(Nc2cc(C)nc(-n3nc(C)cc3C)n2)cc1`, for which the Potency was 7.31 µM (active).

On to `O=C(COC(=O)COc1cc(Cl)c(Cl)cc1Cl)NC1CC1`, for which the Potency entry was “inactive”. On the same count and under the same terms, the result for `Cn1cncc1COC(=O)c1ccc(Cl)cc1` reads “inactive”. Turning to `COCCN(CCOC)S(=O)(=O)c1ccc(/C(O)=C(\C#N)c2nc3ccccc3[nH]2)cc1`, the Potency result is “inactive”. For `COc1ccc(-c2nnc(-c3ccc4ccccc4c3)o2)cc1`, the Potency entry was “inactive”. The same measure, in the same setting: the value for `CCOC(=O)c1ccccc1OC(=O)Oc1ccccc1C(=O)OCC` was “inactive”. Regarding `C[C@]12c3[nH]c4ccc(Cl)cc4c3CCN1C(=O)[C@@H](CC(=O)NCCCn1ccnc1)C[C@@H]2C(=O)N1CCOCC1`, the Potency entry was “inactive”. Take `CCCCCCCCCCOC(=O)Cn1c(COc2ccc(C)cc2)[n+](C)c2ccccc21`: the Potency was 20.6 µM (active).

`O=C1CC(C(=O)O)NC(=S)N1` (stereo not given): the Potency result is “inactive”. Same read-out and setting: the result for `Oc1ccccc1N1CCN(c2ncnc3sc(-c4ccccc4)cc23)CC1` reads “inactive”; that for `COc1ccccc1NC(=O)CSc1nc2sc3c(c2c(=O)n1-c1ccccc1)CCN(C)C3`, “inactive”. As for `COc1ccc(C(=O)O)cc1S(=O)(=O)NC1CCN(Cc2ccccc2)CC1`, the Potency entry was “inactive”. With `Cn1ncc(Br)c1C(=O)NCc1cccs1`, the Potency entry was “inactive”. `O=C(Cc1ccc(NC(=O)C2CCCN(C(=O)CCc3ccccc3)C2)cc1)Nc1ccc(C(=O)N2CCOCC2)cc1` (stereo not given): the re-replication activation was -31.4% [at 9.22 µM] (inactive). For the molecule `Cc1cc(C)nc(NC(=O)Nc2ccccc2C(F)(F)F)n1`, the Potency was 16.4 µM (active). For `COc1ccccc1NS(=O)(=O)c1ccc(C)c(C(=O)NNC(=O)c2csc(N3CCOCC3)n2)c1`, the Potency entry was “inactive”. Regarding `COc1ccc(S(=O)(=O)N(CC(=O)N/N=C/c2ccccc2C(=O)O)c2ccccc2OC)cc1`, the Potency entry was “inactive”. `NC(=O)C1(N2CCCC2)CCN(Cc2ccccc2)CC1`: the Potency entry is “inactive”. Regarding `COc1ccc(-c2nnc(SC(C)C(=O)NC3CC3)o2)cc1` (stereo not given), the Potency entry was “inactive”.

Consider `CCOc1ccc(C2C(C(=O)NC)=C(C)Nc3nc4ccccc4n32)cc1OC` (stereo not given), for which the Potency entry is “inactive”. Same read-out and setting: the value for `C[C@]12CCC(=O)C=C1C=CC1C2CC[C@@]2(C)C1CC[C@@]21CCC(=O)O1` (stereo not given in full) was “inactive”; that for `Cc1ccnc(NC(=O)C2CCN(S(=O)(=O)c3c(C)c(C)cc(C)c3C)CC2)c1` was 16.4 µM (active).

For the molecule `Nc1nc(-c2sc3nc4c(cc3c2N)CCCC4)nc(N2CCOCC2)n1`, the Potency is 10.3 µM (active). Still for that read-out and setting: the value for `COc1ccccc1N1CCN(C(=O)c2ccc(Cl)c(S(=O)(=O)N3CCCC3)c2)CC1` was “inactive”; that for `CC(C)(C)OC(=O)NNc1c2ccccc2nc2ccccc12` was “inactive”. Regarding `O=C(CNC(=O)c1ccccc1F)OCC(=O)c1c[nH]c2ccccc12`, the Potency result was “inactive”.

For the molecule `O=C(/C=C/c1ccc(N2CCOCC2)cc1)c1ccccc1`, the Potency entry was “inactive”. On the same count and under the same terms, the value for `COc1cc2c(cc1OC)C1C(=O)c3cc(OS(C)(=O)=O)c(OC)cc3C1N(C)C2=O` (stereo not given) was 7.31 µM (active). As to `CCCNC(=O)c1c(N)n(-c2ccc(S(N)(=O)=O)cc2)c2nc3ccccc3nc12`, the Potency is 0.82 µM (active). Regarding `CN1OC(COC(=O)c2ccc(Cl)cc2)CC1c1ccccc1` (stereo not given), the Potency result is “inactive”. On to `CCN(c1ccccc1)S(=O)(=O)c1ccc(C(=O)Nc2ccccc2OC)cc1`, for which the Potency result is “inactive”. In the case of `CC(C)C(NC(=O)c1c(F)cccc1F)C(=O)NNC(=O)c1ccccc1` (stereo not given), the Potency result was “inactive”. The same measure, in the same setting: the value for `CC(NC(=O)COC(=O)c1ccc2ccccc2n1)c1ccccc1` (stereo not given) was “inactive”; that for `c1ccc2cc3c(NCCN4CCOCC4)ccnc3cc2c1` was 10.3 µM (active); that for `CCOc1ccc(NC(=O)Nc2cc(C)ccc2OC)cc1` was “inactive”. For `COc1ccc(-c2c(-c3ccc(OC)cc3O)nc(C)nc2C(F)(F)F)cc1`, the Potency result was “inactive”. `CC(Nc1ccc([N+](=O)[O-])cc1[N+](=O)[O-])c1ccccc1` (stereo not given): the Potency result is “inactive”. `NS(=O)(=O)c1ccc(NC(=O)COC(=O)c2cc3ccccc3oc2=O)cc1`: the Potency result was “inactive”.

As to `CC(C)n1cnc2c(NCc3ccccc3)cc(OCC3CCN(C)CC3)cc21`, the Potency result was “inactive”. With `CCN1CCN(C(c2cccnc2)c2cc(Cl)c3cccnc3c2O)CC1` (stereo not given), the Potency was 20.6 µM (active). With `Cc1ccc(NC(=O)Cn2cnc3c(OCc4ccccc4)ncnc32)cc1C`, the Potency entry was “inactive”. The same measure, in the same setting: the value for `CCc1nnc(NC(=O)CCCSc2nc3ccccc3[nH]2)s1` was “inactive”. On to `S=C(NCC1COc2ccccc2O1)Nc1ccc(Br)cc1` (stereo not given), for which the Potency entry is “inactive”.

`COC(=O)C1=C(C)N(C)C(=O)NC1c1ccc([N+](=O)[O-])o1` (stereo not given): the Potency was 23.1 µM (active). Consider `O=C(Cc1ccc(Cl)cc1)NC1CCS(=O)(=O)C1` (stereo not given), for which the Potency result is “inactive”. Still for that read-out and setting: the result for `CN(C(=O)COC(=O)Cn1cnc2c1c(=O)n(C)c(=O)n2C)C1(C#N)CCCCC1` reads “inactive”. On the same count and under the same terms, the result for `COC(=O)c1c(NC(C)=O)sc(C(=O)Nc2ccccc2OC)c1C` reads “inactive”. Consider `NC(=O)C1CCN(C(=O)c2cc(S(=O)(=O)N3CCN(c4ccccc4)CC3)ccc2Cl)CC1`, for which the Potency entry is “inactive”.

On to `C=CCSc1nc2c(c(=O)[nH]c(=O)n2C)n1Cc1ccccc1`, for which the Potency is 1.64 µM (active). As to `Cc1ccsc1C(=O)OCC(=O)NCCc1ccccc1`, the Potency result was “inactive”. The same measure, in the same setting: the result for `COc1ccc(-c2cc(C(=O)NCCCn3ccnc3)no2)cc1` reads “inactive”. On the same count and under the same terms, the result for `Cc1cc(-c2n[nH]c(=S)n2/N=C/C(Br)=C/c2ccccc2)n[nH]1` reads 6.51 µM (active); that for `COc1cc2[nH]c(O)c(C=O)c2cc1OC`, “inactive”.
